Screening data: PubChem, several laboratories
BJeLR viability: BJeLR cell viability loss. BJeLR (HRASV12) viability, CellTiter-Glo ATP luminescence, 48 h. inhibition, % (concentration not given with the values). 0.17% of 300,000 active. AID 1554; in the data active = inhibition above about 50%
PfHsp40 rescue: restores yeast growth despite PfHsp40 toxicity; S. cerevisiae expressing PfHsp40, growth rescue, ATP luminescence; growth rescue, % at 12.5 µM; 0.68% of 340,000 active; AID 504582; in the data active = growth rescue above about 28%, passing the limit was not always enough;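 note: yeast W303a lacking pdr1 and pdr3 grown in galactose medium; growth measured after three days at 30 °C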
PrP 5UTR inh: inhibition of PrP 5' UTR reporter expression | 0.35% of 340,000 active | cell-based PrP 5' UTR mRNA reporter, plate reader | inhibition, % (concentration not given with the values); in the data active = inhibition above about 52%; note: 0 = median of the neutral control wells
RN4220 kill: kills Staphylococcus aureus RN4220; AID 1259311; 0.33% of 330,000 active; inhibition, % (test concentration not listed); S. aureus RN4220 growth, OD600, 16 h; in the data active = inhibition above about 85%;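 note: plate controls were untreated cells for no effect and reference antibiotic for full effect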
Y pestis TopoI: Y. pestis Topo-I inhibition via cleavage products | AID 504884 | 0.064% of 360,000 active | Y. pestis Topo-I cleavage product accumulation, plate reader | activity, % at 10 µM; in the data active = activity above about 50%, passing the limit was not always enough
Sa ugtP lethal: compounds lethal to S. aureus RN4220 ugtP deletion mutant. AID 1259309. growth inhibition, % (no concentration beside the values). OD600 growth, 16 h. 0.54% of 330,000 active; in the data active = growth inhibition above about 68%;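 note: plate controls were untreated wells for no effect and antibiotic for full effect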
* = called active by the depositor; / = not tested or not shown. An excerpt weighted towards active compounds, which were near 1.4% of everything screened.

SMILES | BJeLR viability | PfHsp40 rescue | PrP 5UTR inh | RN4220 kill | Y pestis TopoI | Sa ugtP lethal
Cc1ccc(S(=O)(=O)CC(=O)c2ccccc2)cc1 | 5 | -1 | -32 | 1 | 0 | -2
CC1CN(C(C)CO)C(=O)c2cccc(NC(=O)C3CCCCC3)c2OC1CN(C)S(C)(=O)=O (stereo not drawn) | / | / | / | 5 | / | 6
O=C(/C=C/c1ccccc1)c1cc(Br)ccc(=O)c1O | 24 | 332* | -28 | 99* | 4 | 99*
CCOC(=O)C1C2COc3ccccc3C2N2C(=O)c3cc(OC)ccc3NC(=O)[C@@]12C (stereo partly drawn) | / | / | / | 5 | / | -6
O=C(O)c1ccc(NN=C/C=C/c2ccccc2)cc1 | / | / | / | 19 | / | 7
CCNc1nc(NC(C)C)nc(N(n2cnnc2)S(=O)(=O)c2ccc(C)cc2)n1 | 5 | 1 | 4 | 76 | -4 | 90*
CCCc1nc(SCC(=O)N2CCC(Cc3ccccc3)CC2)c2c(=O)n(C)c(=O)n(C)c2n1 | -28 | 184* | -14 | 2 | 6 | -11
CC(=O)c1c(O)n(-c2cccc(Cl)c2)c(=O)[nH]c1=O (tested in a mixture with another compound) | 0 | 0 | -14 | 1 | 1 | -1
COc1ccc(N=C2S/C(=C\c3ccc(Cl)c([N+](=O)[O-])c3)C(=O)N2CCN(C)C)cc1 | 59* | 0 | / | / | -13 | /
CC(=O)OCC1=C(C(=O)O)N2C(=O)[C@@H](NC(=O)CSc3ccncc3)[C@H]2SC1 | / | -1 | -9 | 100* | 15 | 99*
CCCCCCCCn1c2c(c(=N)c3ccccc31)CCC2 | 29 | 0 | -19 | 98* | 16 | 98*
Cc1nc2c(Cl)cc(Cl)cc2[nH]1 | 0 | 33* | -22 | 5 | 1 | -6
COc1ccc(C(=O)NC(=S)NNC(=O)[C@H]2C[C@@H]2c2ccccc2)cc1OC | -9 | 66* | -4 | 30 | -1 | 4
O=[N+]([O-])c1ccc(Sc2cccc[n+]2[O-])c2nonc12 | 30 | 683* | -19 | 14 | -13 | 18
CC(C)(C)c1cc([N+](=O)[O-])cc(C(C)(C)C)c1O | 37 | / | / | 88* | / | 93*
CC(=O)N1CCN(c2ccc(NC(=S)NC(=O)c3ccc(C)c([N+](=O)[O-])c3)cc2)CC1 | 6 | 0 | -15 | 4 | 10 | 90*
O=C(O)c1ccc(-c2nc(-c3ccccc3)c(-c3cccs3)[nH]2)cc1 | 4 | -1 | -7 | 6 | -6 | 10
O=c1c2ccccc2[nH]c2ccccc12 | -6 | 0 | -8 | 0 | 3 | 10
CNC(=C[N+](=O)[O-])NCCSCc1ccc(CN(C)C)o1 | / | / | / | 2 | / | -1
Cn1c(SCc2ccccc2)nc(N)c(N=O)c1=O | 4 | / | / | -4 | -2 | 95*
Cc1ccc(CSc2ncnc3c2cnn3Cc2ccccc2)cc1C | -5 | 1 | -1 | -2 | -3 | 93*
Cc1cc(C)c(N=Cc2c(O)c3ccccc3oc2=O)c(C)c1 | -10 | 66* | -37 | 2 | -2 | 4
O=C(COc1ccccc1)Nc1nccs1 | 1 | 57* | -128 | 6 | 3 | 1
CCOC(=O)c1cccc(-n2cccc2C=C2NC(=O)N(CC(=O)O)C2=O)c1 | / | / | / | 3 | / | 5
CN1CC2C3C(=O)N(Cc4ccccc4)C(=O)C3[C@](Cc3ccccc3)(C1=O)N2C(=O)c1ccc(C(F)(F)F)cc1 (stereo partly drawn) | / | / | / | 4 | / | -19
SMILES | BJeLR viability | PfHsp40 rescue | PrP 5UTR inh | RN4220 kill | Y pestis TopoI | Sa ugtP lethal
CC1C(=O)C(C)C(c2ccccc2)N(N=O)C1c1ccccc1 (stereo not drawn) | / | 0 | -24 | / | 6 | /
Cc1c(C(=O)N(C)C)sc2nc(-c3ccccn3)[nH]c(=O)c12 | -6 | 0 | -19 | 10 | -7 | -2
CCN(Cc1ccccc1)C(=O)c1oc2ccc(C)cc2c1C | -16 | 4 | -20 | 6 | 53* | 65
CC1NC(=O)C(CCC(=O)O)NC(=O)c2cc([N+](=O)[O-])cc(F)c2NCCCC(C(N)=O)NC1=O (stereo not drawn) | / | / | / | -3 | / | -4
Cc1ccc(C(C[N+](=O)[O-])c2c(N)n(C)c(=O)n(C)c2=O)cc1 (stereo not drawn) | -1 | 364* | 5 | / | 2 | /
Cc1ccc(-c2nc(-c3ccccc3)no2)c(Cl)c1 | 11 | -1 | 65* | 0 | 14 | 11
C[C@@]12C(=O)N(c3cccc(F)c3)C(=O)N1C(c1ccc(Cl)cc1)C1C(=O)N(C3CCCCC3)C(=O)C12 (stereo partly drawn) | / | / | / | -4 | / | -8
CC(C)COC(=O)c1ccccc1C(=O)OCC(C)C | -2 | 0 | -4 | 3 | 3 | 5
O=c1c(-c2cccc3ccccc23)[n+]([O-])c2ccccc2n1O | 14 | 81* | -9 | 7 | -7 | 13
COc1cccc(/C=C2\SC(=S)N(CCCC(=O)N(CCO)c3ccccc3)C2=O)c1 | 55* | 1 | 8 | 3 | 30 | -20
COc1ccc(-c2c(-c3ccccc3OC)oc3ccccc23)cc1F | / | 1 | -21 | -5 | 15 | 89*
O=[N+]([O-])c1ccc(O)c(C=NNC(=S)Nc2ccc(Cl)cc2Cl)c1 | / | / | / | 83 | / | 100*
CCCCCC(=O)Nc1cccc(C2=NOC3(C2)CC(C(N)=O)N(C(=O)c2cc([N+](=O)[O-])cc([N+](=O)[O-])c2C)C3)c1 (stereo not drawn) | / | / | / | 1 | / | -16
CCOC(=O)c1c(C(F)(F)F)cc(-c2ccc(F)cc2)nc1C | 16 | 0 | -11 | 1 | -6 | 94*
O=S(=O)(Nc1ccc(S(=O)(=O)Nc2ccccc2)cc1)c1ccccc1 | 6 | 0 | -10 | -5 | 1 | 15
COc1ccc(-n2c(-c3ccc(Br)cc3)c[n+]3c2CCc2ccccc2-3)cc1 | 7 | 1 | -15 | 0 | 20 | -13
CN(C)C(=O)c1cc(C(=O)c2ccccc2)c[nH]1 | 5 | 0 | -17 | 2 | -6 | 1
Cc1ccc(C)c(-n2sc3ccc(F)cc3c2=O)c1 | / | 16 | -14 | / | 1 | /
COc1cnc(-c2ccccn2)nc1Oc1ccccc1 | 4 | 2 | -1 | 9 | 1 | -4
CC(C)(C)c1ccc(C(=O)NC(=S)NNC(=O)c2cccs2)cc1 | 15 | 465* | 6 | 86* | 5 | 92*
Cc1cccc(Nc2nc(N)c([N+](=O)[O-])c(N3CC(C)CC(C)C3)n2)c1 (stereo not drawn) | 0 | 64* | -9 | -1 | 26 | 57
CC(=O)NC(=S)NNC(=O)C(c1ccccc1)c1ccccc1 | 14 | 62* | -10 | 16 | -3 | 6
COc1ccc(C(=O)Nc2ccc(N3CCN(C)CC3)cc2)cc1[N+](=O)[O-] | 3 | 0 | -24 | 10 | 3 | 3
CCOC(=O)c1cc(OC(=O)c2ccccc2)n(-c2ccccc2)n1 | -3 | 112* | -10 | 3 | 4 | 5
CC(NC(=S)NCc1ccc(F)cc1)C12CC3CC(CC(C3)C1)C2 (stereo not drawn) | -7 | 157* | -25 | -13 | -4 | -19
